# Results reported in PubChem BioAssay (NCATS).
# Records with an inconclusive call do not appear. Active and inactive are the calls of the source. Calls come from the whole dose curve; as a rule, active = well fitted inhibition curve with a large enough effect; inconclusive = small, poorly fitted or top-dose-only effect; inactive = no such curve, though single readings can be large or run the other way.
# Target: Cytochrome P450 3A4 (Homo sapiens) (UniProt P08684)
# Assay: qHTS Assay for Inhibitors and Substrates of Cytochrome P450 3A4 (AID 884); note: nearly all actives have a fitted effect of over 50% in size
# Settings: recombinant CYP3A4, Luciferin-PPXE luminescence; series mostly up to 57.1 µM
# Method: NIH Molecular Libraries Screening Centers Network [MLSCN]
# NIH Chemical Genomics Center [NCGC]
# The P450 gene superfamily is involved in the metabolism and clearance of xenobiotics. This assay used human CYP3A4 to measure the dealkylation of luciferin-6' phenylpiperazinylyl (Luciferin-PPXE; […]) to luciferin. The luciferin is then measured by luminescence after the addition of a luciferase detection reagent. Luciferin-PPXE concentration in the assay was equal to its KM for CYP3A4. Inhibitors and some substrates limit the production of luciferin, and decrease measured luminescence.
# NCGC Assay Protocol Summary:
# Two uL of enzyme and substrate mix (final concentrations: 20nM CYP3A4, 25uM Luciferin-PPXE, 200mM KPO4) were dispensed into a white, solid bottom 1536-well microtiter plate. 23nL of compound was transferred by a pin tool. The plate was incubated at RT for 10 min. Two uL of an NADPH regeneration solution (Promega supplied reagent) was dispensed and the reaction was allowed to continue for 60 min at RT. Then the reaction was stopped by reconstituted luciferin detection buffer. After another 20 min of incubation the plate was read on the ViewLux (Perkin Elmer) at 60 sec exposure and 2x2 binning. This protocol was carried out with Promega-Glo reagents and further information can be found at http://www.promega.com/tbs/tb325/tb325.pdf. Data were normalized to the to AC100 inhibition (57 uM ketoconazole).
# Keywords: P450, CYP3A4, Luciferase, MLSMR, MLSCN, NIH Roadmap, qHTS, NCGC
# Potency is the fitted concentration of half-maximal effect.
# Sequence of Cytochrome P450 3A4 (Homo sapiens) (P08684 whole entry, looked up): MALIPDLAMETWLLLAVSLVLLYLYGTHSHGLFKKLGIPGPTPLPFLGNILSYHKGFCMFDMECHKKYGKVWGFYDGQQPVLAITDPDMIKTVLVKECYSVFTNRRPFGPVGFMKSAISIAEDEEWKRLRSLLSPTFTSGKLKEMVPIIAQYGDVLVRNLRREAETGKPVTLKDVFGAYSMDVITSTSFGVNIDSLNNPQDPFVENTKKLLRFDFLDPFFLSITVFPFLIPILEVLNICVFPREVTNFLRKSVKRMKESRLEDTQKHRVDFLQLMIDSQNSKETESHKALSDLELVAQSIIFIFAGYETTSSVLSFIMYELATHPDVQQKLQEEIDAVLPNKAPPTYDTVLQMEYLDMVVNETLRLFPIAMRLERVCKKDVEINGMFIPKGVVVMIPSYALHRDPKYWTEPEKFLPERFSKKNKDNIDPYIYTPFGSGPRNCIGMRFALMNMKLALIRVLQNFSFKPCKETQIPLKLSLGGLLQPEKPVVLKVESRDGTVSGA
row,SMILES,Potency
1,C=C(CC1([C@@H](NP(=O)(c2ccccc2)c2ccccc2)[C@H]2C[C@@H]2CCCC)CC1)c1cccc(OC)c1,2.51 µM (active)
2,COc1cccc(-c2oc3ccccc3c(=O)c2O)c1,12.6 µM (active)
3,CC(CCC(=O)O)C1CCC2C3C(=O)C[C@@H]4CC(=O)CC[C@@]4(C)C3CC(=O)[C@]12C (stereo not given in full),inactive
4,C=C(CC1([C@@H](NP(=O)(c2ccccc2)c2ccccc2)[C@H]2C[C@@H]2CCN(C(=O)OCC)S(=O)(=O)c2ccc(C)cc2)CC1)c1ccccc1,1.58 µM (active)
5,CCCC[C@@H]1C[C@H]1C(NC(=O)c1cccs1)c1ccc(C(F)(F)F)cc1 (stereo not given in full),3.16 µM (active)
6,CCC(C)Nc1ccc(NC(C)CC)cc1 (stereo not given),15.8 µM (active)
7,COc1ccccc1-c1cc(=O)c2cc(O)ccc2o1,12.6 µM (active)
8,C[C@@H](C(=O)Nc1ccc2ccccc2c1)[C@H]1C[C@]1(C)[C@H](NC(=O)OCc1ccccc1)c1ccccc1,2.51 µM (active)
9,O=C(/C=C/c1ccc(O)c(O)c1)OC1C[C@](O)(C(=O)O)C[C@@H](O)[C@H]1O (stereo not given in full),inactive
10,C=CC(=O)OCCOCCOC(=O)C=C,inactive
11,O=c1cc(-c2ccc(O)cc2O)oc2ccccc12,3.16 µM (active)
12,CC1(C)C(=O)C(c2ccccc2)=C2CN3C(=O)N(CCc4ccccc4)C(=O)C3(Cc3ccc(C(F)(F)F)cc3)C=C21 (stereo not given),2 µM (active)
13,COc1cc2oc(-c3ccccc3)cc(=O)c2cc1OC,15.8 µM (active)
14,CCCc1cc2c(n1CCc1ccc(Cl)cc1)C(C)C1CN(C(=O)c3ccccc3)C(C)(C(=O)OC)C21 (stereo not given),5.01 µM (active)
15,COC(=O)N[C@H](c1ccccc1)[C@@]1(C)C[C@@H]1[C@@H](C)C(=O)Nc1ccc2ccccc2c1,0.199 µM (active)
16,CCC[C@@H]1C[C@@]1(CCC)C(NC(=O)c1cccs1)c1ccc(Cl)cc1 (stereo not given in full),6.31 µM (active)
17,COC(=O)[C@@]1(Cc2ccc(F)cc2)[C@@H]2[C@@H](CC(=O)[C@H]2CC(=O)C(=O)N2CCCC2)CN1C(=O)c1ccccc1,1.58 µM (active)
18,Oc1ccc2cc(SSc3ccc4cc(O)ccc4c3)ccc2c1,15.8 µM (active)
19,C[C@@H](C(=O)NCCc1c[nH]c2ccccc12)[C@H]1C[C@]1(C)[C@H](NC(=O)OCc1ccccc1)c1ccccc1,1.58 µM (active)
20,Cc1cc(C(=O)N[C@H](c2ccccc2)[C@@]2(C)C[C@@H]2[C@@H](C)C(=O)Nc2ccc3ccccc3c2)n(C)n1,0.794 µM (active)

row,SMILES,Potency
1,OCCN1CC(O)C(O)C(O)C1CO (stereo not given),inactive
2,COC(=O)C1(Cc2ccccc2)C2c3cc(C(=O)N4CCCC4)n(Cc4ccc(OC(F)(F)F)cc4)c3CC2CN1C(=O)c1ccccc1 (stereo not given),3.16 µM (active)
3,COC(=O)[C@@]1(Cc2ccc(F)cc2)[C@H]2c3cc(C(=O)N4CCCC4)n(Cc4ccc(C)o4)c3C[C@H]2CN1C(=O)c1ccccc1,3.16 µM (active)
4,COC(=O)[C@@]1(Cc2ccc(F)cc2)[C@H]2c3cc(C(=O)N4CCCC4)n(Cc4ccc(C)c(F)c4F)c3C[C@H]2CN1C(=O)c1ccccc1,2.51 µM (active)
5,COC(=O)[C@@]1(Cc2ccc(OC)cc2)[C@H]2c3cc(C(=O)N4CCCC4)n(CCc4c[nH]c5cc(F)ccc45)c3C[C@H]2CN1C(=O)c1ccccc1,1.26 µM (active)
6,FC(F)(F)c1ccccc1-c1nc(Nc2ccncc2)c2ccccc2n1,0.631 µM (active)
7,Cn1ccc(O)c(C#N)c1=O,inactive
8,O=C(NCCc1c[nH]c2ccccc12)[C@@H]1C[C@H]1[C@@H](NP(=O)(c1ccccc1)c1ccccc1)c1ccccc1,1.26 µM (active)
9,CCCCCCCC[N+](CCCCCCCC)(CCCCCCCC)CCCCCCCC,12.6 µM (active)
10,COc1ccc(-c2cc(=O)c3ccc(O)cc3o2)cc1,7.94 µM (active)
11,CCC/C=C(\CCC)C(NS(=O)(=O)c1cccs1)c1ccc(C(=O)OC)cc1 (stereo not given),3.16 µM (active)
12,C[C@@H](C(=O)NCCF)[C@H]1C[C@]1(C)[C@H](NC(=O)OCc1ccccc1)c1ccccc1,3.98 µM (active)
13,CC(=O)Nc1ccc(C(=O)CCl)cc1,inactive
14,CC(=O)OCC(=O)[C@@]1(O)CCC2C3CCC4=CC(=O)C=CC4(C)C3C(O)C[C@]21C (stereo not given in full),inactive
15,COC(=O)[C@@]1(Cc2ccccc2)[C@H]2c3cc(C(=O)N4CCCC4)n(CCc4ccccn4)c3C[C@H]2CN1C(=O)c1ccccc1,2 µM (active)
16,COc1ccc(COC2OC[C@]3(C)[C@H]4C5=C(CN3C(=O)OC(C)(C)C)[C@H](C)C(CO)C(CO)C5CC[C@@H]24)cc1 (stereo not given in full),7.94 µM (active)
17,COc1ccc2oc(-c3ccccc3)c(OC)c(=O)c2c1,31.6 µM (active)
18,CC(=O)N[C@H](c1ccccc1)[C@@]1(C)C[C@@H]1[C@@H](C)C(=O)Nc1ccc2ccccc2c1,7.94 µM (active)
19,COc1ccc(-c2oc3cc(OC)c(OC(C)=O)c(OC)c3c(=O)c2OC)cc1OC(C)=O,5.01 µM (active)
20,c1ccc2c(c1)Cc1cc3ccccc3nc1-2,20 µM (active)
